Results on 40 compounds are retold here after PubChem BioAssay (NCI).

Values joined by “and” are separate entries in the source; they are usually repeats but may differ in a detail not shown here. Equal entries are not always repeated. The panel holds about 83,000 compounds, 20% with a hit somewhere; the sample as a whole holds those more often.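 For each line, cells grew in 96-well plates with the test compound present at a single concentration for 48 hours.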 Active and inactive are the calls of the source. The calls were made as follows: active = growth percent below 10; inactive = the rest.

For this assay, the system named is MDA-MB-468 breast. Briefly: NCI-60 one-dose screen, 48 h (100 = growth as untreated, 0 = no growth, -100 = all killed). The note with it: 10 µM unless noted.
Regarding `CC(C)=CCc1c(O)c(C(=O)CC(C)C)c(O)c2c(-c3ccccc3)cc(=O)oc12`, the growth was 23.1% (inactive).
The value for `C/C(=C\c1ccc(Cl)c(Cl)c1)[N+](=O)[O-]` was -77.9% (active) and 93.8% (inactive).
Consider `CC(C)(C)OOC(=O)/C=C\C(=O)OOC(C)(C)C`, for which the growth was 108% (inactive).
With `Oc1ccc(O)c(Cl)c1`, the growth is 89.7% (inactive) and 95.1% (inactive).
As for `O=C([O][Hg][CH2]C1COCC([CH2][Hg][O]C(=O)c2ccccc2)O1)c1ccccc1` (stereo not given), the figure is 22.7% (inactive); as for `CCCC(=O)O[C@@H]1C[C@H]2C[C@@H](O[C@@H]3O[C@@H](C)[C@@H](O)[C@@H](O)[C@H]3OC)C[C@@H](C[C@@H](C)/C=C/C=C\C[C@@H]3O[C@@H](C[C@@H]3C)[C@@H](O)C[C@H]3C[C@@]1(O)C(=O)O3)O2`, -6.3% (active).
In the case of `CNC(=O)Oc1ccccc1-c1ccccc1`, the growth was 113% (inactive).
For `C[C@]12CCc3sc(-c4cccc(F)c4)nc3C1=CC[C@@H]1[C@@H]2CC[C@]2(C)C(=O)CC[C@@H]12`, the growth was 29.2% (inactive).
Take `CN(C)CCCOc1ccc2c(c1)c(C(=O)C(=O)NCCO)cn2Cc1ccccc1`: the growth was 117% (inactive).
The value for `CC1(C)N=C(N)N=C(N)N1c1ccc(CCC(=O)Nc2ccc(S(=O)(=O)F)cc2)c(Cl)c1` was 64.2% (inactive).
For `O=C(CI)Nc1ccc(Br)cc1`, the growth was 79.1% (inactive).
For the compound `Cc1cc(NC(=O)NCCCOc2ccc(N3C(N)=NC(N)=NC3(C)C)cc2Cl)ccc1S(=O)(=O)F`, the growth was 7.83% (active).
For the compound `COC(=O)[C@@]1(O)C[C@H]2O[C@]1(C)n1c3ccccc3c3c4c(c5c6ccccc6n2c5c31)C(=O)NC4`, the growth is -72.4% (active).
Turning to `O=C1NC(=O)C(=Cc2cccn2CCCCCn2c3ccccc3c(=O)c3ccccc32)C(=O)N1`, the growth was 107% (inactive).
Consider `COc1cc([N+](=O)[O-])c2ncccc2c1[N+](=O)[O-]`, for which the growth is 0.105% (active).
As for `C[CH2][Hg][S]c1ccccc1C(=O)O`, the figure is -86.6% (active); as for `CNC(=O)O/N=C(\SC)C(=O)N(C)C`, 116% (inactive).
As to `O=C(O)c1ccccc1N(CCO)CCCl`, the growth was 95.1% (inactive).
Turning to `CCCCCCCCCCCCNC(c1ccccc1)C(O)c1ccccc1` (stereo not given), the growth was 48.5% (inactive).
Turning to `CC[C@H](C)[C@H](NC(=O)c1ncccn1)C(=O)N(C)[C@H](C[C@@H](OC(C)=O)c1nc(C(=O)N[C@@H](Cc2ccccc2)C[C@H](C)C(=O)OC)cs1)C(C)C`, the growth is 23% (inactive).
Consider `CC/C(Cc1ccccc1)=C(\c1ccc(OCCN2CCCC2)cc1)c1ccc(OC(=O)NCc2ccccc2)cc1`, for which the growth was 14.8% (inactive).
With `CN(C)C(=O)Oc1ccccc1-c1ccccc1`, the growth is 99.7% (inactive).
The value for `COc1ccccc1[As]=[As]c1ccccc1OC` (stereo not given) was -94.8% (active); that for `C[CH2][Sn]([Cl])([Cl])[CH2]C.Oc1ccccc1C=NCCN=Cc1ccccc1O` was 103% (inactive).
As for `COc1cc(C=Nc2cc(Cl)cc(Cl)c2)ccc1N(CCCl)CCCl`, the figure is 36.3% (inactive).
Turning to `O=S(=O)(c1ccc(O)cc1)c1ccccc1O`, the growth is 108% (inactive).
As for `CC1CN1CCCCN1CC1C` (stereo not given), the growth was 101% (inactive).
The value for `CCCCC1(CCC)C(=O)NC(=S)NC1=O` was 98.7% (inactive).
For `NC(=O)NC(=O)CI`, the growth is 83.7% (inactive).
As for `c1ccc(CCN2CCCCC2Cc2ccccc2)cc1` (stereo not given), the figure is 103% (inactive); as for `COc1ccc(C2=N[C@@H](Cc3ccccc3)C(=O)Nc3ccsc32)cc1`, 8.23% (active).
For `COc1ccc(C(C#N)C(C)=O)cc1` (stereo not given), the growth is 106% (inactive).
As for `C=C1C(=O)OC2CC3(C)OC3C3OC3C3=CC(OC3=O)C12` (stereo not given), the figure is 32.8% (inactive) and 65.2% (inactive).
Regarding `CC[CH2][Pb]([CH2]CC)([CH2]CC)[O]C(=O)C(F)(F)F`, the growth is -90.1% (active).
`CN1CCN(c2ccc([N+](=O)[O-])c3no[n+]([O-])c23)CC1`: the growth is -70.3% (active).
As for `CN1C(=O)C(=Cc2cn(CCCCCCn3c4ccccc4c(=O)c4ccccc43)c3ccccc23)C(=O)N(C)C1=O`, the growth was 81% (inactive).
Take `Cc1cc(N(CCCl)CCCl)ccc1C=Nc1ccccc1-c1ccccc1`: the growth was 2.49% (active).
For `O=[N+]([O-])c1ccccc1N1CCNCC1`, the growth was 113% (inactive).
Regarding `COc1cc(C2C3=C(CCCC3=O)N(CCO)c3cc4c(cc32)CCC4)cc(OC)c1OC` (stereo not given), the growth was 93.8% (inactive).
On to `Cn1cccc1C1CC(=O)N(CCC[Se]C#N)C1=O` (stereo not given), for which the growth was 13.6% (inactive).
